Assay outcomes (PubChem BioAssay)
A selection: hits, their analogues and other compounds. The true share with any hit is near 4.2%.
FBA Mtb inh: Mtb FBA enzyme inhibitors, primary screen, biochemical, fluorescence, strain H37Rv. inhibition, % at 1 µM. 360,000 tested, 2.3% active. Fructose-bisphosphate aldolase (Mycobacterium tuberculosis (strain ATCC 25618 / H37Rv)), …. purified M. tuberculosis FBA, fluorescence read-out; in the data active means inhibition above about 27%;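 further: 0% = vehicle and 100% = reference inhibitor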
Target sequence (P9WQA3 whole entry, looked up): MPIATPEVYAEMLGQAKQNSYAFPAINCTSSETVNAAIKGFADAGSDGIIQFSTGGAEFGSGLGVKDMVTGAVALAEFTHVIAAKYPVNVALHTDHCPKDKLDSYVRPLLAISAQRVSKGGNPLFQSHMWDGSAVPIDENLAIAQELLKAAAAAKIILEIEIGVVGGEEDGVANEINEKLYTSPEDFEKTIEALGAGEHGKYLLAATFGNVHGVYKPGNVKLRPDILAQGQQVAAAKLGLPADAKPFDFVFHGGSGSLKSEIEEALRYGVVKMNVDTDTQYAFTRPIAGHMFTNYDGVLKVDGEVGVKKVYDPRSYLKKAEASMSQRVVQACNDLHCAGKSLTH
CCHFV vOTU inh: CCHFV vOTU protease inhibitors, primary screen, biochemical, Pep-AMC substrate, fluorescence | inhibition, % at 11.5 µM | 370,000 tested, 0.55% active | Crimean-Congo hemorrhagic fever virus L polyprotein viral ovarian tumor (vOTU) protease … | AID 651958, 2012; further: 0% = vehicle wells with enzyme and 100% = no enzyme wells
RecA intein inh: Mtb RecA intein splicing inhibitors, primary screen, biochemical, fluorescence, HTS; inhibition, % (no concentration beside the values); AID 2221, 2009; Protein RecA (Mycobacterium tuberculosis (strain ATCC 25618 / H37Rv)), P9WHJ3; cell-free RecA intein splicing; 290,000 tested, 0.75% active; in the data active means inhibition above about 30%;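 further: 0% = vehicle wells and 100% = reference inhibitor control wells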
GDH-TPI counter-1: GDH-TPI coupling enzyme inhibitors, primary screen, artefact control for M. tuberculosis FBA inhibitor project, biochemical, absorbance, full deck; GDH-TPI coupled enzyme counterscreen, NADH absorbance; inhibition, % at 4.8 µM; 360,000 tested, 1.2% active;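 further: 0% = DMSO wells and 100% = wells lacking the enzyme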
Mtb FBA inh conf: M. tuberculosis aldolase blockers, biochemical, fluorescence, strain H37Rv, confirmation; inhibition, % at 1 µM; 5,600 tested, 78% active; shares compounds with FBA Mtb inh; purified M. tuberculosis FBA, fluorescence read-out; in the data active means inhibition above about 27%;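 further: 0% = vehicle wells and 100% = reference inhibitor wells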
GDH-TPI counter-2: GDH-TPI coupling enzyme inhibitors, artefact control for M. tuberculosis FBA inhibitor project, biochemical, fluorescence, high throughput | 5,600 tested, 81% active | inhibition, % at 1 µM | GDH-TPI coupled enzyme counterscreen | shares compounds with FBA Mtb inh; in the data active means inhibition above about 10%
The depositor's hits bear a star. Unless noted, no stated cut-off is given here; in the data, active means inhibition above about 30%; inactive means the rest.

What do the screens show for `O=C(Cn1c(=O)oc2ccccc21)N1CCN(c2ccc(N3CCOCC3)nn2)CC1`?
FBA Mtb inh: 28*; CCHFV vOTU inh: -32; RecA intein inh: -4; GDH-TPI counter-1: 14; Mtb FBA inh conf: 132*; GDH-TPI counter-2: 80*

What do the screens show for `Cc1ccc(NS(=O)(=O)c2c(C)nc3sccn3c2=O)cc1`?
FBA Mtb inh: 2; CCHFV vOTU inh: 13; RecA intein inh: -3; GDH-TPI counter-1: 24

Results for c1ccc(-n2c(SCc3cccc4ccccc34)nnc2-c2ccccn2)cc1 ?
CCHFV vOTU inh: -2

How did CCOC(=O)c1cc2c3ccccc3n(CC)c2nc1N do in these assays?
FBA Mtb inh: 37*; CCHFV vOTU inh: -2; RecA intein inh: -2; GDH-TPI counter-1: 15; Mtb FBA inh conf: active; GDH-TPI counter-2: active

Results for Cc1cc(C)cc(N(CC(=O)NC2CCCC2)C(=O)C2(C)CC(=O)N=C3C=CC=CN32)c1 (stereo not given) ?
FBA Mtb inh: 36*; CCHFV vOTU inh: -29; RecA intein inh: -3; GDH-TPI counter-1: 12; Mtb FBA inh conf: active; GDH-TPI counter-2: 161*

How did Cc1ccc(Nc2nc3c([nH]2)c(=O)n(C)c(=O)n3C)cc1 do in these assays?
FBA Mtb inh: 1; CCHFV vOTU inh: 2; RecA intein inh: -2; GDH-TPI counter-1: -1

Results for Cc1c(O)ccc2c(CC(=O)N[C@@H](Cc3c[nH]c4ccccc34)C(=O)O)cc(=O)oc12 ?
FBA Mtb inh: 38*; CCHFV vOTU inh: -58; RecA intein inh: 1; GDH-TPI counter-1: 9; Mtb FBA inh conf: 89*; GDH-TPI counter-2: 62*

How did OC[C@@H]1CN(Cc2ccncc2)C[C@H](n2cnc3c(N4CCCC4)ncnc32)O1 do in these assays?
FBA Mtb inh: 4; CCHFV vOTU inh: 0; GDH-TPI counter-1: -1

Results for Cc1cccc(OCC(=O)Nc2nnc(-c3ccco3)s2)c1 ?
FBA Mtb inh: 6; CCHFV vOTU inh: 5; RecA intein inh: -2; GDH-TPI counter-1: 12

How did CCOc1ccccc1NC(=O)c1ccc(OCC)c([N+](=O)[O-])c1 do in these assays?
FBA Mtb inh: -1; CCHFV vOTU inh: 6; RecA intein inh: -3; GDH-TPI counter-1: 15

What do the screens show for `COc1cccc(CN2CCN(Cc3cccc(Oc4ccccc4)c3)CC2)c1OC`?
FBA Mtb inh: 37*; CCHFV vOTU inh: 2; RecA intein inh: 8; GDH-TPI counter-1: 6; Mtb FBA inh conf: 3; GDH-TPI counter-2: -5

What do the screens show for `COc1cccc(CNC(=O)[C@H]2CCCN2C(=O)[C@H]2CCCN2)c1`?
CCHFV vOTU inh: 2

What do the screens show for `O=C(c1ccoc1)N1CCN(c2cc(-c3ccccc3)nc3cc(-c4ccccc4)nn23)CC1`?
FBA Mtb inh: 39*; CCHFV vOTU inh: -45; GDH-TPI counter-1: 5; Mtb FBA inh conf: 64*; GDH-TPI counter-2: 60*

Results for COCc1cccc(-c2csc(C(C)(O)c3cccc(OC)c3)n2)c1 (stereo not given) ?
FBA Mtb inh: 3; CCHFV vOTU inh: 4; GDH-TPI counter-1: 12

How did Cn1c(-c2ccc(C=O)s2)nc2c3ccccc3c3ccccc3c21 do in these assays?
FBA Mtb inh: 53*; CCHFV vOTU inh: 4; RecA intein inh: -17; GDH-TPI counter-1: 24; Mtb FBA inh conf: 37*; GDH-TPI counter-2: 37*

How did Cc1cc(/C=C2\NC(=O)NC2=O)c(C)n1-c1ccc(N2CCOCC2)cc1 do in these assays?
FBA Mtb inh: -2; CCHFV vOTU inh: -2; RecA intein inh: -1; GDH-TPI counter-1: 21

Results for CCN(CC)CCNC(=O)c1cc2c(=O)n(CC)c3ccccc3c2s1 ?
FBA Mtb inh: 72*; CCHFV vOTU inh: -96; RecA intein inh: 1; GDH-TPI counter-1: 24; Mtb FBA inh conf: 42*; GDH-TPI counter-2: 36*

Results for CN(C)c1ccc(/C=N\NC(=O)c2cccc3cc[nH]c23)cc1 ?
FBA Mtb inh: 0; CCHFV vOTU inh: 9; RecA intein inh: -1; GDH-TPI counter-1: 27

How did O=C(Cc1c(Cl)cccc1Cl)NCCc1ccc(Cl)cc1 do in these assays?
FBA Mtb inh: 0; CCHFV vOTU inh: -12; RecA intein inh: 4; GDH-TPI counter-1: 3

How did O=C(COC(=O)c1cc(S(=O)(=O)N2CCCCC2)ccc1N1CCOCC1)c1ccccc1 do in these assays?
FBA Mtb inh: 18; CCHFV vOTU inh: 2; RecA intein inh: 3; GDH-TPI counter-1: 7

What do the screens show for `Cc1ccc2cc(C#N)c(NCCNC(=O)C3CCC3)nc2c1C`?
FBA Mtb inh: 52*; CCHFV vOTU inh: -12; RecA intein inh: -7; GDH-TPI counter-1: -1; Mtb FBA inh conf: 2; GDH-TPI counter-2: -2

Results for CC(OC(=O)c1ccc([N+](=O)[O-])o1)C(=O)Nc1nc(-c2ccc(F)c(F)c2)cs1 (stereo not given) ?
FBA Mtb inh: 1; CCHFV vOTU inh: 20; GDH-TPI counter-1: 8

Results for CN1CC=C2C(C#N)=C(N)C(C#N)(C#N)C(Cc3ccccc3)C2C1 (stereo not given) ?
FBA Mtb inh: 32*; CCHFV vOTU inh: -17; RecA intein inh: -37; GDH-TPI counter-1: 15; Mtb FBA inh conf: 164*; GDH-TPI counter-2: 151*

How did CCCN(C)C1CN(Cc2cn(CCCC(=O)OC)nn2)S(=O)(=O)C1 (stereo not given) do in these assays?
CCHFV vOTU inh: -8

How did Cc1cc(C)n2ncc(C(=O)NCc3ccc(Cl)cc3)c2n1 do in these assays?
FBA Mtb inh: 34*; CCHFV vOTU inh: -6; RecA intein inh: 28; GDH-TPI counter-1: 5; Mtb FBA inh conf: 118*; GDH-TPI counter-2: 89*

Results for CCCOc1ccc(C(=O)N2CCN(Cc3ccc4c(c3)OCO4)CC2)cc1 ?
FBA Mtb inh: -1; CCHFV vOTU inh: -5; RecA intein inh: 7; GDH-TPI counter-1: -4

Results for COc1cccc(/C=N/c2oc(-c3ccccc3)cc2C#N)c1O ?
FBA Mtb inh: 54*; CCHFV vOTU inh: -12; RecA intein inh: 4; GDH-TPI counter-1: -2; Mtb FBA inh conf: 7; GDH-TPI counter-2: 2

Results for Cn1c2ccccc2c(=O)c2ccc(Cl)cc21 ?
FBA Mtb inh: 106*; CCHFV vOTU inh: -113; GDH-TPI counter-1: 6; Mtb FBA inh conf: 64*; GDH-TPI counter-2: 44*

Results for CC1CCC(NC(=O)CCNC(=O)c2ccc(Br)cc2)CC1 (stereo not given) ?
FBA Mtb inh: 7; CCHFV vOTU inh: -5; RecA intein inh: 0; GDH-TPI counter-1: 6
